From the supplement of paper PMC13380429

Test system: Vero E6 infected with SARS-CoV-2
Experiment: inhibition of SARS-CoV-2 cytopathic effect; higher = more antiviral protection, active = above 15
Conditions: 48 h

Measured: inhibition of SARS-CoV-2 cytopathic effect

NCCC(Oc1ccc(C(F)(F)F)cc1)c1ccccc1 (stereo not given) [norfluoxetine]
inactive: 1 nM 1.01% | 8.33 nM 2.75% | 100 nM 1.92% | 833.33 nM -0.09% | 10000 nM -5.55%

O=C(Nc1ccccc1C(=O)NC1CCCCNC1=O)c1cc2ccccc2s1 (stereo not given)
inactive: 1 nM -1.69% | 8.33 nM -3.72% | 100 nM -3.22% | 833.33 nM -1.52% | 10000 nM -0.14%

NC(=O)c1ccc(I)c([N+](=O)[O-])c1 [iniparib]
inactive: 1 nM 0.64% | 8.33 nM 1.76% | 100 nM 0.16% | 833.33 nM 2.29% | 10000 nM 3.53%

CO[C@@]1(NC(=O)C2SC(=C(C(N)=O)C(=O)O)S2)C(=O)N2C(C(=O)O)=C(CSc3nnnn3C)CS[C@@H]21 (stereo not given in full) [cefotetan]
inactive: 1 nM 0.97% | 8.33 nM 1.11% | 100 nM 2.32% | 833.33 nM -0.94% | 10000 nM 0.24%

O=c1[nH]c2ccccc2n1CCCN1CCN(C(c2ccccc2)c2ccccc2)CC1 [oxatomide]
inactive: 1 nM -0.36% | 8.33 nM 2.61% | 100 nM 1.85% | 833.33 nM 1.64% | 10000 nM -7.26%

Oc1cc(O)c(Cl)cn1 [gimeracil]
inactive: 1 nM -0.94% | 8.33 nM 0.32% | 100 nM -0.13% | 833.33 nM -0.16% | 10000 nM 1.36%

O=C(CCCCCCC(=O)Nc1cccnc1)NO [pyroxamide]
inactive: 1 nM 0.71% | 8.33 nM -1.1% | 100 nM 0.72% | 833.33 nM -1.43% | 10000 nM -5.97%

CCOC(=O)[C@@H](N)Cc1ccc(O)c(O)c1 [etilevodopa]
inactive: 1 nM 3.02% | 8.33 nM 1.51% | 100 nM 2.32% | 833.33 nM 0.72% | 10000 nM 0.9%

N=C(Nc1ccccc1)Nc1ccccc1 [diphenylguanidine]
inactive: 1 nM -3.55% | 8.33 nM -2.37% | 100 nM -2.77% | 833.33 nM -0.58% | 10000 nM 2.16%

COc1cc2c3cc1Oc1cc(ccc1O)C[C@@H]1c4c(cc(OC)c(O)c4Oc4ccc(cc4)C[C@@H]3N(C)CC2)CC[N+]1(C)C [tubocurarine]
inactive: 1 nM -3.23% | 8.33 nM -3.95% | 100 nM -2.68% | 833.33 nM 0.38% | 10000 nM 1.45%

O=C(O)COc1cccc(-c2ocnc2-c2nc(-c3ccccc3)c(-c3ccccc3)o2)c1
inactive: 1 nM -0.58% | 8.33 nM 0.52% | 100 nM 0.7% | 833.33 nM 0% | 10000 nM 3.01%

O=C(O)c1ccccc1S [o-mercapto-benzoic-acid]
inactive: 1 nM -1.65% | 8.33 nM -0.03% | 100 nM 0.12% | 833.33 nM -2.81% | 10000 nM -0.55%

N=C(N)NCCC[C@H](N)C(=O)O [L-arginine]
inactive: 1 nM 2.26% | 8.33 nM 3.4% | 100 nM -3.93% | 833.33 nM 1.97% | 10000 nM 1.83%

Cc1ccc(CC2(O)CCN(CCOc3ccc(O)cc3)CC2)cc1
inactive: 1 nM -5.34% | 8.33 nM 1.47% | 100 nM 3.16% | 833.33 nM -0.31% | 10000 nM 1.64%

O=C1c2ccccc2C(=O)C1c1ccc(Br)cc1 [bromindione]
inactive: 1 nM -0.87% | 8.33 nM 2.1% | 100 nM -2.65% | 833.33 nM 1.04% | 10000 nM 0.05%

CSCC[C@H](NC(=O)[C@H](CC(C)C)NC(=O)[C@@H](Cc1c[nH]c2ccccc12)NC(=O)[C@H](Cc1ccccc1)N(C)C(=O)[C@@H](Cc1c[nH]c2ccccc12)NC(=O)[C@@H](N)CCCNC(=N)N)C(N)=O [antagonist-g]
inactive: 1 nM 2.09% | 8.33 nM 0.43% | 100 nM -0.05% | 833.33 nM 1.24% | 10000 nM -1.09%

Nc1ccc(S(=O)(=O)Nc2ccc(Cl)nn2)cc1 [sulfachlorpyridazine]
inactive: 1 nM 0.57% | 8.33 nM -0.21% | 100 nM 1.77% | 833.33 nM -1.32% | 10000 nM 0.69%

CC(C)(C)Cn1c(N)nc2ccc(-c3[nH]c(C(C)(C)C)nc3-c3ccc(F)cc3)nc21
active: 10000 nM 55.2%
inactive: 1 nM 2.2% | 8.33 nM -0.57% | 100 nM -1.43% | 833.33 nM 11.8%

CC(=O)OCC(=O)[C@@]12OC(C)(C)O[C@@H]1C[C@H]1[C@@H]3C[C@H](F)C4=CC(=O)C=C[C@]4(C)[C@@]3(F)[C@@H](O)C[C@@]12C [fluocinonide]
inactive: 1 nM 0.75% | 8.33 nM -0.105% | 100 nM 0.48% | 833.33 nM 0.035% | 10000 nM -1.54%

Cn1cc(C2=C(c3cn(CCCSC(=N)N)c4ccccc34)C(=O)NC2=O)c2ccccc21 [bisindolylmaleimide-IX]
inactive: 1 nM -1.28% | 8.33 nM -0.79% | 100 nM -3.04% | 833.33 nM 1% | 10000 nM -1.54%

CN(C)CC[C@@H](c1ccc(Cl)cc1)c1ccccn1 [chlorphenamine]
inactive: 1 nM 0.315% | 8.33 nM 1.98% | 100 nM -0.53% | 833.33 nM 0.17% | 10000 nM -5.02%

Cc1cnc(C(=O)NCCc2ccc(S(=O)(=O)NC(=O)NC3CCCCC3)cc2)cn1 [glipizide]
inactive: 1 nM -3.14% | 8.33 nM -1.53% | 100 nM -0.68% | 833.33 nM -1.78% | 10000 nM 0.54%

CCCCOC(=O)c1ccccc1Nc1cccc(C(F)(F)F)c1 [ufenamate]
inactive: 1 nM 2.83% | 8.33 nM 2.78% | 100 nM 0.41% | 833.33 nM 1.79% | 10000 nM 0.16%

Cc1cc(C)c(S(=O)(=O)Nc2ccccc2C(F)(F)F)c(C)c1
inactive: 1 nM 2.1% | 8.33 nM 6.17% | 100 nM 4.56% | 833.33 nM 2.55% | 10000 nM 4.64%

NCCCC[C@H](NC(=O)[C@@H](Cc1cc(Br)c(O)c(Br)c1)NC(=O)N1CCC(N2Cc3ccccc3NC2=O)CC1)C(=O)N1CCN(c2ccncc2)CC1
inactive: 1 nM 0.88% | 8.33 nM 0.87% | 100 nM 2.08% | 833.33 nM -1.34% | 10000 nM 0.72%

CN1C(=O)CC(C)(c2ccccc2)C1=O (stereo not given) [methsuximide]
inactive: 1 nM -1.1% | 8.33 nM 0% | 100 nM 1.03% | 833.33 nM 0.88% | 10000 nM -0.14%

CC(C)Oc1ccc2c(=O)c3cc(C(=O)O)ccc3oc2c1
inactive: 1 nM -2.35% | 8.33 nM -1.43% | 100 nM -1.13% | 833.33 nM -1.68% | 10000 nM -1%

COc1cc2ncnc(Nc3cccc(Cl)c3F)c2cc1OC(=O)N1CCN(C)C[C@H]1C
inactive: 1 nM 1.89% | 8.33 nM 2.48% | 100 nM -1.03% | 833.33 nM -2.96% | 10000 nM -9.49%

O=C1NC(c2ccccc2)(c2ccccc2)C(=O)N1COP(=O)(O)O [fosphenytoin]
inactive: 1 nM 2.33% | 8.33 nM 4.09% | 100 nM 13.5% | 833.33 nM 1.24% | 10000 nM -0.44%

CC1(C)O[C@@H]2C[C@H]3[C@@H]4CCC5=CC(=O)CC[C@]5(C)[C@@]4(F)[C@@H](O)C[C@]3(C)[C@]2(C(=O)CCl)O1 [halcinonide]
inactive: 1 nM 2.25% | 8.33 nM 1.06% | 100 nM -0.43% | 833.33 nM -0.9% | 10000 nM -0.92%

CS(=O)(=O)Nc1ccc2oc3c(OC(F)F)ccc(C(=O)Nc4c(Cl)cncc4Cl)c3c2c1 [oglemilast]
inactive: 1 nM -1% | 8.33 nM 0.83% | 100 nM 1.63% | 833.33 nM 0.94% | 10000 nM 1.89%

C=C(C)[C@@H]1CC[C@]2(C(=O)O)CC[C@]3(C)[C@H](CC[C@@H]4[C@@]5(C)CC[C@H](OC(=O)CC(C)(C)C(=O)O)C(C)(C)[C@@H]5CC[C@]43C)[C@@H]12 [bevirimat-dimeglumine]
inactive: 1 nM -1.52% | 8.33 nM 0.9% | 100 nM 2.72% | 833.33 nM 0.6% | 10000 nM -0.27%

CC(C)n1c(/C=C/[C@@H](O)C[C@@H](O)CC(=O)O)c(-c2ccc(F)cc2)c2ccccc21 [fluvastatin]
inactive: 1 nM -0.24% | 8.33 nM -1.21% | 100 nM 1.75% | 833.33 nM -1.33% | 10000 nM 2.61%

CN(C)C(=N)NC(=N)N [metformin]
inactive: 1 nM 0.25% | 8.33 nM 1.14% | 100 nM 2.76% | 833.33 nM 1.97% | 10000 nM 5.07%

CCOC(=O)Nc1cc2c(c(N)n1)N=C(c1ccccc1)[C@H](C)N2 [mivobulin]
inactive: 1 nM 3.19% | 8.33 nM 0.16% | 100 nM 1.34% | 833.33 nM 1.06% | 10000 nM -0.59%

COc1ccc([C@]2(C#N)CC[C@@H](C(=O)O)CC2)cc1OC1CCCC1 [cilomilast]
inactive: 1 nM -1.82% | 8.33 nM -3.26% | 100 nM -2.36% | 833.33 nM -1.23% | 10000 nM -0.83%

O=C1c2ccccc2-c2n[nH]c3cccc1c23 [pyrazolanthrone]
inactive: 1 nM -4.36% | 8.33 nM 0.82% | 100 nM -1.61% | 833.33 nM -1.07% | 10000 nM -5.91%

Cc1cccc(-c2[nH]c(CNc3ccccc3F)nc2-c2ccc3ncnn3c2)n1
inactive: 1 nM 0.31% | 8.33 nM 3.47% | 100 nM 1.38% | 833.33 nM 1.08% | 10000 nM 2.46%

COC(=O)[C@]12CCC(C)(C)C[C@H]1[C@H]1C(=O)C=C3[C@@]4(C)C=C(C#N)C(=O)C(C)(C)[C@@H]4CC[C@@]3(C)[C@]1(C)CC2 [Bardoxolone Methyl]
inactive: 1 nM 2.85% | 8.33 nM 3.94% | 100 nM -1.03% | 10000 nM -23.4%
active: 833.33 nM 33.7%
